Source: PubChem BioAssay (National Center for Advancing Translational Sciences (NCATS))
HEK293 tox – cytotoxicity in counter-screen for GLP-1R inverse agonists; 410,000 compounds, 0.13% hits; HEK293 cAMP-luciferase reporter cells, luminescence, 24 h; Potency, µM (series often up to 38.3 µM), hits mostly inhibitors;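 also: loss of luciferase light is scored as toxicity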
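A 23 nL compound transfer followed 12 hours of cell culture at 37 deg C; exposure then lasted 24 hr. Luciferase assay detection reagent was dispensed and plates read for luminescence after a 12 min room-temperature wait.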
GLP1R inv ag – inverse agonists of human GLP-1 receptor; P43220; HEK293 GLP-1R CRE-luciferase, luminescence, 24 h; GLP-1R form is constitutively active; Potency, µM (top dose mostly 38.3 µM), usual class: inhibitors; 410,000 compounds, 1.6% hits; AID 624417; also: nearly all actives have a fitted effect of over 55% in size
Target sequence (P43220 whole entry, looked up): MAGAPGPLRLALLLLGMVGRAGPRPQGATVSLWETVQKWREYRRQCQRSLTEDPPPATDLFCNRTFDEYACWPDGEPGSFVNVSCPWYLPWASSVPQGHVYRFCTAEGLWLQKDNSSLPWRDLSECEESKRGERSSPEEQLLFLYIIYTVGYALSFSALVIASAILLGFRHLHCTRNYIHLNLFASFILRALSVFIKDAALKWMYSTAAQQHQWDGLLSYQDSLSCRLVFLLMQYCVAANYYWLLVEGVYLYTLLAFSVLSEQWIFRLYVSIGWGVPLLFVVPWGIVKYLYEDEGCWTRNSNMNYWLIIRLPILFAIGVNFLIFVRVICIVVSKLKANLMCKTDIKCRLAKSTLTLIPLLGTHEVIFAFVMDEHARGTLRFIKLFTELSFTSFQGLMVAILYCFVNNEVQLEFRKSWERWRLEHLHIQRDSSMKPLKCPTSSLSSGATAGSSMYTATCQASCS
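Readout was luciferase luminescence, measured 12 min after detection reagent at room temperature. Beforehand, GLP-1R reporter HEK293 cells had sat 12 h, then received compounds for 24 hr at 37 deg C.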
LDHA inh – LDHA (human) enzyme inhibition; P00338; purified LDHA, NADH/diaphorase-resazurin fluorescence; active compounds read low; activity change, % (values are at about 110 or 230 µM); 480,000 compounds, 0.15% hits; AID 1347041; in the data active = activity change below about -30%; inconclusive = mostly about -25% to -30%
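Remaining NADH was detected by diaphorase (0.133 mg/mL) converting 37 µM resazurin to fluorescent resorufin, read at 0 and 20 minutes. The preceding 5-minute room-temperature reaction used 2 nM LDHA, 0.2 mM sodium pyruvate and 0.06 mM NADH at pH 7.4.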
ClpP mod – qHTS Assay for Activators of ClpP; Potency, µM (top dose mostly 57.5 µM); AID 651965, 2013; purified B. subtilis ClpP, FRET peptide cleavage, 20 min; 340,000 compounds, 1.9% hits; active = well fitted falling curve with a large enough effect; inconclusive = small, poorly fitted or top-dose-only effect; inactive = no such curve, though single readings can be large or run the other way; also: the source files actives as falling curves though it sought activators and does not explain the sign; nearly all actives have a fitted effect of over 65% in size
Target sequence (P80244 whole entry, looked up): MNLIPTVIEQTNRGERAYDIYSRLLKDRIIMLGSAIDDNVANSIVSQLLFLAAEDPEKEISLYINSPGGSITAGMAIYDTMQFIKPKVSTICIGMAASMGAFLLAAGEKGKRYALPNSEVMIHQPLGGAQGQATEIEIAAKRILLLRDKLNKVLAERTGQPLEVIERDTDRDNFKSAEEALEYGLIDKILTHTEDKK
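ClpP 10 microg/mL final, pH 8 Tris/KCl buffer with BSA, glycerol, Tween-20; compound pinned in; FRET-FV substrate; RT 20 min; Ex320/Em430; ΔFRET vs ADEP 5.8 microM, DMSO, no enzyme.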
p53 reactivator – mutant p53 re-activation in reporter cells | AID 504706 | Potency, µM (series often up to 92.2 µM), usual class: activators | H1299 p53-A138V BP100-luciferase reporter, luminescence, 24 h | 320,000 compounds, 0.063% hits; also: nearly all actives have a fitted effect of over 45% in size
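p53-null H1299 cells stably carrying temperature-sensitive p53-A138V and a BP100-luciferase reporter were pinned with compounds (4-point, 1:5 series) and held 24 hrs at 37 deg C. Luminescence was read 10 min after detection reagent.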
GLP-1R agonist – agonists of human GLP-1 receptor; P43220; HEK293 GLP-1R CRE-luciferase, luminescence, 4-6 h; cells express a hypersensitive GLP-1R form; Potency, µM (titrated, usually from 45.6 µM), actives largely listed as activators; 380,000 compounds, 0.007% hits
Large screens that a line does not name were inactive. This is a sample that favours compounds with a hit; in the whole collection about 2.9% have one here. Unless noted, calls follow the shape of the dose curve; as a rule, active = well fitted curve in the direction sought with a large enough effect; inconclusive = small, poorly fitted or top-dose-only effect, or another doubt; inactive = no such curve, though single readings can be large; an effect the other way counts as inactive or inconclusive.

CSc1ccc(CN2CCN(Cc3ccccc3Cl)CC2)cc1	GLP1R inv ag inconclusive, LDHA inh -31
CN(C(=O)Oc1ccc(C(=O)c2ccc(Cl)cc2)cc1)c1ccccc1	GLP1R inv ag 10µM
CN(C)C(=O)O/N=C(\N)COc1ccc(C(C)(C)C)cc1	HEK293 tox 3.2µM, GLP1R inv ag inconclusive
CCOC(=O)c1ccc(NC(=O)c2sc3nc4c(cc3c2N)N2CCC4CC2)cc1	none (no result: p53 reactivator)
COC(=O)C1=C(c2ccc(OCc3ccccc3)cc2)C[C@@H]2CC[C@H]1N2C(=O)NCc1ccccc1	GLP1R inv ag inconclusive
COc1ccc(C(O)P(=O)(Oc2ccccc2)Oc2ccccc2)cc1 (stereo not drawn)	none (no result: ClpP mod)
CC(Oc1ccc(Cl)cc1Cl)C(=O)Nc1ccc(S(=O)(=O)Nc2cnc3ccccc3n2)cc1 (stereo not drawn)	ClpP mod 16µM
O=C(CN1c2ccccc2Sc2ccccc21)NNC(=O)Nc1ccc(Cl)cc1	HEK293 tox inconclusive, GLP1R inv ag 1.4µM
COC(=O)C1=C(c2ccc(F)cc2OCc2ccccc2)C[C@@H]2CC[C@H]1N2C(=O)NCc1ccccc1C(F)(F)F	GLP1R inv ag 13µM
COC(=O)C1=C(c2ccc(OCc3ccccc3)cc2)C[C@@H]2CC[C@H]1N2C(=O)NCc1ccc(C(C)(C)C)cc1	GLP1R inv ag 4.5µM (no result: p53 reactivator)
CCOC(=O)[C@]12Cc3ccc(C)cc3[C@H]1N(C1CCCCC1)C(=O)c1ccccc12	HEK293 tox inconclusive, GLP1R inv ag inconclusive (no result: p53 reactivator)
COC(=O)C1=C(c2ccc(F)cc2OCc2ccccc2)C[C@@H]2CC[C@H]1N2C(=O)NCc1ccccc1Br	none
CCN(CC)c1ccc(/C=N/NC(=O)CNC(=O)C2COc3ccccc3O2)c(O)c1 (stereo not drawn)	HEK293 tox inconclusive, GLP1R inv ag inconclusive, p53 reactivator 18µM
COc1ccc(C(=O)CN2CCOCC2)cc1F	none
Cc1ccc(OCCOc2cccc(C=C3C(=O)NC(=O)NC3=O)c2)c(C)c1	GLP1R inv ag 6.3µM (no result: ClpP mod)
CCOC(=O)c1c(C)n(CCN2CCN(C)CC2)c2ccc(OC)cc12	none
CCOC(=O)C1(CCOc2ccccc2)CCN(Cc2cnc(SC)nc2)CC1	GLP1R inv ag inconclusive (no result: ClpP mod)
COC(=O)C1=C(c2cccc(OCc3ccccc3)c2)C[C@@H]2CC[C@H]1N2C(=O)NCc1cccc(C(F)(F)F)c1	GLP1R inv ag 11µM
Cc1nc2c(=O)n(C)c(=O)nc-2n(C)n1	HEK293 tox 2µM
CCCCCCOc1ccc(CN2CCN(CCO)CC2)cc1	GLP1R inv ag 2.5µM, p53 reactivator inconclusive
Cn1c(O)c(C(=NCCc2c[nH]c3ccccc23)c2ccccc2)c(=O)n(C)c1=O	none
O=C1NC(=O)C(=Cc2cccc(OCCOc3ccccc3)c2)C(=O)N1	GLP1R inv ag inconclusive, LDHA inh -31
O=S(=O)(Nc1ccc(-c2nc3ccccc3o2)cc1)c1ccccc1	ClpP mod 28µM
CNc1cc(Cl)c2nonc2c1[N+](=O)[O-]	HEK293 tox 7.9µM, GLP1R inv ag inconclusive (no result: ClpP mod)
CN(C)C(=O)Oc1ccc(OC(=O)c2ccccc2)cc1	none
O=C(Nc1ccc(C(F)(F)F)cc1)OC1CN2CCC1CC2 (stereo not drawn)	GLP1R inv ag inconclusive (no result: ClpP mod)
O=C(NCCN1CCC2(CC1)C(=O)NCN2c1cccc(F)c1)c1ccc2ccccc2c1	GLP1R inv ag 7.9µM (no result: p53 reactivator)
Nc1c(C(=O)NCc2ccco2)c2nc3ccccc3nc2n1CCc1ccc(F)cc1	ClpP mod 16µM
CCCOc1ccccc1NP(=O)(Oc1ccccc1)Oc1ccccc1	GLP1R inv ag inconclusive
CCc1c(C2(O)CCCCC2)[nH]c2ccc(C(F)(F)F)cc12	HEK293 tox inconclusive, GLP1R inv ag 2.2µM
CN(C)Cc1ccccc1OC(=O)N(C)C	none
CC(C)(C)NC(=O)N1c2ccccc2Sc2ccccc21	GLP1R inv ag inconclusive
CCCC(=O)OC(C(Cl)(Cl)Cl)P(=O)(OC)OC (stereo not drawn)	none (no result: HEK293 tox, GLP1R inv ag, LDHA inh, ClpP mod, p53 reactivator)
COc1ccc(NC(=O)C(=O)NNC(=O)C(C)Oc2ccc(Cl)cc2Cl)cc1 (stereo not drawn)	GLP1R inv ag inconclusive (no result: ClpP mod)
c1ccc(COc2ncnc3c2ncn3CCCN2CCN(Cc3cccc4ccccc34)CC2)cc1	HEK293 tox inconclusive, GLP1R inv ag 3.5µM (no result: p53 reactivator)
COc1ccccc1N=Cc1c(O)n(C)c(=O)n(C)c1=O	p53 reactivator inconclusive
CSc1ccc(CN2CCN(C(=O)Cc3ccccc3)CC2)cc1	GLP1R inv ag inconclusive (no result: p53 reactivator)
Cc1cc(OC(C)C(=O)NCc2ccncc2)c2c3c(c(=O)oc2c1)CCC3 (stereo not drawn)	none
Cc1ccc2nc(-c3ccncc3)cc(C(=O)N3CCC4(CC3)OCCO4)c2c1	none
COC(=O)c1c(N)n(Cc2ccc(OC)cc2)c2nc3ccccc3nc12	ClpP mod 10µM
Cc1ccc2nc(-c3ccccc3)cc(C(=O)N3CCN(c4ccccc4O)CC3)c2c1	HEK293 tox inconclusive, GLP1R inv ag 10µM
Cc1ccccc1CN1CCCN(Cc2ccc(Cl)cc2)S1(=O)=O	GLP1R inv ag inconclusive (no result: ClpP mod)
CCOC(=O)[C@]12Cc3ccc(C)cc3[C@H]1N(C1CCCCC1)C(=O)c1cc(OC)ccc12	HEK293 tox 11µM, GLP1R inv ag inconclusive (no result: p53 reactivator)
N#Cc1cc2c(cc1-c1ccc3c(c1)OCCO3)OCCO2	none (no result: HEK293 tox, GLP1R inv ag, ClpP mod, p53 reactivator, GLP-1R agonist)
CCOC(=O)C(O)(c1ccc(N(C)C(=O)COc2ccccc2)cc1)C(F)(F)F (stereo not drawn)	none (no result: p53 reactivator)
O=c1[nH]c(=O)n(CCc2ccc(F)cc2)c(O)c1C=NCCCn1ccnc1	none
COC(=O)C1=C(c2cccc(OCc3ccccc3)c2)C[C@@H]2CC[C@H]1N2C(=O)NCc1ccccc1	HEK293 tox inconclusive
CC(C)(C#CCN1CCCCC1)OCCOC(c1ccccc1)c1ccccc1	HEK293 tox inconclusive, GLP1R inv ag 5.6µM
CCCCOc1ccc(CN2CCN(CCO)CC2)cc1	p53 reactivator inconclusive
CCCCCN1C(=O)c2cc(OC)ccc2[C@@]2(C(=O)OCC)Cc3cc(OC)ccc3[C@@H]12	HEK293 tox inconclusive, GLP1R inv ag 7.1µM (no result: p53 reactivator)
COc1ccc(Cn2c(N)c(C(=O)NCc3ccco3)c3nc4ccccc4nc32)cc1OC	GLP1R inv ag inconclusive, ClpP mod 32µM
N#CC(C#N)=NNc1ccc(S(N)(=O)=O)cc1	HEK293 tox inconclusive, GLP1R inv ag inconclusive, LDHA inh -45
O=S(=O)(Nc1cccc2cccnc12)c1ccccc1	GLP1R inv ag inconclusive (no result: ClpP mod)
